Assay [1] can be described thus: qHTS RealTime-Glo MT Cell Viability Assay in HEK293 cells - 0 hour (AID 1224880). Further: top concentration of the series differs between compounds; nearly all actives have a fitted effect of over 45% in size. Put shortly: (§1)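 Luminescence, which tracks viable cell number through reduction of the prosubstrate to a NanoLuc substrate, was read over continuous 37 C culture. Cells (600/well) were premixed with reagent and rested 5 h before 23 nL of compound in DMSO was pinned.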
Assay [2] is described as follows: A CellTox Green Cytotoxicity Assay to monitor cytotoxicity in HEK293 cells - 32 hour (AID 1224881). Further: nearly all actives have a fitted effect of over 40% in size. The method in brief:
(§2)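 Fluorescence from a DNA-binding dye excluded by viable cells was measured repeatedly in the same HEK293 wells (600 cells/well) during continuous compound exposure at 37 C. Each assay gives one read point: 0, 8, 16, 24, 32 or 40 h.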

A short description of assay [3]: A CellTox Green Cytotoxicity Assay to monitor cytotoxicity in HepG2 cells - 0 hour (AID 1224882). Further: nearly all actives have a fitted effect of over 35% in size. Put shortly: (§3)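 Real-time cytotoxicity: fluorescence of a cell-impermeant cyanine dye binding DNA of dead HepG2 cells, measured repeatedly (0–40 h) during compound exposure at 37 C. Cells seeded 600/well with reagent, dosed after 5 h.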
A short description of assay [4]: A CellTox Green Cytotoxicity Assay to monitor cytotoxicity in HEK293 cells - 8 hour (AID 1224884). Further: nearly all actives have a fitted effect of over 35% in size. Put shortly:
as §2

A short description of assay [5]: qHTS RealTime-Glo MT Cell Viability Assay in HepG2 cells - 16 hour (AID 1224885). Further: nearly all actives have a fitted effect of over 50% in size. The method in brief: (§4)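 Tox21 10K library screened in qHTS format on HepG2 cells carrying RealTime-Glo reagents. Compounds were added after a 5 h preincubation, and the luminescent signal from continuous culture was measured repeatedly during 40 h treatment.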
(In general: In qHTS, concentration-response curves come from the screen itself.)

The nature of assay [6]: qHTS RealTime-Glo MT Cell Viability Assay in HEK293 cells - 24 hour (AID 1224886). Further: nearly all actives have a fitted effect of over 50% in size. Further: potency means the concentration at half of the fitted maximal effect. Put shortly:
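Luminescence generated by NanoLuc from substrate produced by living HEK293 cells served as the viability signal. Each value reflects the reading at its stated time point during continuous 40 h compound exposure at 37 C.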

Assay [7] is described as follows: qHTS RealTime-Glo MT Cell Viability Assay in HEK293 cells - 8 hour (AID 1224887). Further: nearly all actives have a fitted effect of over 50% in size. Further: potency means the concentration at half of the fitted maximal effect. The method in brief:
as §1

The nature of assay [8]: A CellTox Green Cytotoxicity Assay to monitor cytotoxicity in HEK293 cells - 16 hour (AID 1224888). Further: nearly all actives have a fitted effect of over 35% in size. The method in brief: as §2
Assay [9] in a line: qHTS RealTime-Glo MT Cell Viability Assay in HepG2 cells - 0 hour (AID 1224889). Further: nearly all actives have a fitted effect of over 50% in size. The method in brief: as §4
A short description of assay [10]: A CellTox Green Cytotoxicity Assay to monitor cytotoxicity in HepG2 cells - 8 hour (AID 1224890). Further: nearly all actives have a fitted effect of over 45% in size. Further: potency means the concentration at half of the fitted maximal effect. Put shortly:
as §3

Assay [11] in a line: qHTS assay to identify small molecule antagonists of the estrogen receptor alpha (ER-alpha) signaling pathway using the BG1 cell line in the presence of 0.1 nM 17-beta-estradiol - cell viability counter screen (AID 1259241). Further: nearly all actives have a fitted effect of over 40% in size. Put shortly: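 VM7Luc4E2, 4,000 cells/well, phenol red-free medium + 10% charcoal-stripped FBS; 24 hr plating; cpd + 0.1 nM E2 final, 22 hr 37C/5% CO2; CellTiter-Fluor 30 min, fluorescence.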

Assay [12] in a line: qHTS assay to identify small molecule antagonists of the androgen receptor (AR) signaling pathway using the MDA cell line in the presence of 0.5 nM R1881 - cell viability counter screen (AID 1259242). Further: nearly all actives have a fitted effect of over 45% in size. Put shortly: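 Live-cell protease activity was measured by CellTiter-Fluor fluorescence after 30 min. Before that, MDA-kb2 MMTV-luciferase cells had 16 hr at 37C without CO2, exposed to test compounds and 0.5 nM R1881 final.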

The nature of assay [13]: qHTS assay to identify small molecule HDAC inhibitors (AID 1259364). Further: nearly all actives have a fitted effect of over 45% in size. Further: potency means the concentration at half of the fitted maximal effect. Put shortly: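 Luminescence read after 30 min room-temperature HDAC-Glo incubation measures cellular class I/II HDAC activity. Compounds were applied for 2 hr at 37 C to HCT-116 wild-type cells seeded the day before.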
A short description of assay [14]: qHTS assay to identify small molecule HDAC inhibitors - cell viability counter screen (AID 1259365). Put shortly: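 Luminescence from CellTiter-Glo, developed 30min at room temperature, reports viability of wild-type HCT-116 cells treated 2hr with compounds at 37 C and 5% CO2 after overnight plating.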
The nature of assay [15]: qHTS assay to identify small molecule agonists of the sonic hedgehog signaling (Shh) pathway - cell viability counter screen (AID 1259366). Further: nearly all actives have a fitted effect of over 50% in size. The method in brief:
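Cytotoxicity counter screen run in the same wells as the Shh reporter assay. NIH/3T3 cells carrying a Gli1 response element–driven luciferase were treated with DMSO-dissolved compounds for 24hr, and live-cell protease activity was measured with CellTiter-Fluor.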

A short description of assay [16]: qHTS assay to identify small molecule antagonists of the sonic hedgehog signaling (Shh) pathway - cell viability counter screen (AID 1259367). Further: nearly all actives have a fitted effect of over 55% in size. Put shortly: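 Viability was read by CellTiter-Fluor fluorescence in the same wells, reagent added 23 hr into compound treatment and incubated 1 hr at 37C. The 3T3 Gli1-Luc reporter cells (2,000/well) received conditioned medium after compound and ran 24 hr.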

Assay [17] can be described thus: A CellTox Green Cytotoxicity Assay to monitor cytotoxicity in HepG2 cells - 32 hour (AID 1224883). Further: nearly all actives have a fitted effect of over 50% in size. Further: potency means the concentration at half of the fitted maximal effect. The method in brief: as §3
Assay [18] deals with Estrogen receptor (Homo sapiens) (UniProt P03372). Kind of assay: qHTS assay to identify small molecule antagonists of the estrogen receptor alpha (ER-alpha) signaling pathway using the BG1 cell line in the presence of 0.1 nM 17-beta-estradiol (AID 1259244). Further: nearly all actives have a fitted effect of over 50% in size. Put shortly:
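Luciferase luminescence (ONE-Glo, 30 min at room temperature) was read after 22 hr at 37C exposure to compounds plus 17beta-estradiol at 0.1 nM final. Cells were VM7Luc4E2 with endogenous ER-alpha and an ERE-driven luciferase, pre-cultured 5 days in hormone-depleted medium.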

The nature of assay [19]: qHTS assay to identify small molecule phospholipidosis (PLD) inducers (AID 1259344; active means well fitted curve in the direction sought with a large enough effect; an effect the other way counts as inactive or inconclusive). The method in brief: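 Phospholipid accumulation was scored by imaging: fixed, Hoechst-counterstained HepG2 cells stained with LipidTOX Red after 24 h compound exposure at 37 C. Read-outs were pit count and pit intensity per well or per cell, with amiodarone and DMSO controls.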
In assay [20] the target is Androgen receptor (Homo sapiens) (UniProt P10275). Briefly: qHTS assay to identify small molecule antagonists of the androgen receptor (AR) signaling pathway using the MDA cell line in the presence of 0.5 nM R1881 (AID 1259243). Further: nearly all actives have a fitted effect of over 50% in size. Further: potency means the concentration at half of the fitted maximal effect. Put shortly: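 Luminescent reporter readout (ONE-Glo, 30 min, room temperature) after 16 hr co-treatment of MDA-kb2 cells with test compounds and 0.5 nM R1881 final, at 37C without CO2. The MMTV-driven luciferase responds to both AR and GR.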
Chain of Androgen receptor (Homo sapiens) (P10275 whole entry, looked up): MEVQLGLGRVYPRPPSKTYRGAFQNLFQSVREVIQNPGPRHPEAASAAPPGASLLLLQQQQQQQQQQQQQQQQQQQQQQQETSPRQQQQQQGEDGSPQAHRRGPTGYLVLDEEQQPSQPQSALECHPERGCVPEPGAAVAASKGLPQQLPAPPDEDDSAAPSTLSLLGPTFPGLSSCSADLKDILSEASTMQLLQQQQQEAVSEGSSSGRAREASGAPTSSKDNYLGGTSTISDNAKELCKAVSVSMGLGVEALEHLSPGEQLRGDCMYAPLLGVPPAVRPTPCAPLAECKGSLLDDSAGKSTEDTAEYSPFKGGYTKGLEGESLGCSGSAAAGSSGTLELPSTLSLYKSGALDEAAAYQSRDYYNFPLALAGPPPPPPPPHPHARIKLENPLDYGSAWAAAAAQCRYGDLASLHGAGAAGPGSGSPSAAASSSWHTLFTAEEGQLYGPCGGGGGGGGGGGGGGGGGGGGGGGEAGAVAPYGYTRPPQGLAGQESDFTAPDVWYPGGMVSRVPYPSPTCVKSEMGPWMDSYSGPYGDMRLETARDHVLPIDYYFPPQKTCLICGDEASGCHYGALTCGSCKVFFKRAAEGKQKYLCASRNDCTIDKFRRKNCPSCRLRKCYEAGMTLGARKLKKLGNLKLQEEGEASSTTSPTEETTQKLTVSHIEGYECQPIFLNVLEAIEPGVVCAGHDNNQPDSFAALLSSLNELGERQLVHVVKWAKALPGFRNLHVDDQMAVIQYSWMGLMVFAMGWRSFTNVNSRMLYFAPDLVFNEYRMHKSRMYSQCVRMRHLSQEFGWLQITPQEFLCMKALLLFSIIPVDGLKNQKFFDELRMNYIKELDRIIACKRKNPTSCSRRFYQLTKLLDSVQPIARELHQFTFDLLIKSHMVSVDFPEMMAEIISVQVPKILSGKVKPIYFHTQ

Where “and” joins values, the source holds several entries; their conditions need not be identical. Equal entries are not always repeated. Records with an inconclusive call do not appear. Some structures have more than one record in an assay (separate samples or runs), and their calls can disagree. Calls of active or inactive are those of the source. Unless noted, the call rests on the fitted dose curve; in most records, active means well fitted curve in the direction sought with a large enough effect in the repeat runs; inconclusive means weak or mixed curves; inactive means no such curve, though single readings can be large; an effect the other way counts as inactive or inconclusive.

Chain of Estrogen receptor (Homo sapiens) (P03372 whole entry, looked up): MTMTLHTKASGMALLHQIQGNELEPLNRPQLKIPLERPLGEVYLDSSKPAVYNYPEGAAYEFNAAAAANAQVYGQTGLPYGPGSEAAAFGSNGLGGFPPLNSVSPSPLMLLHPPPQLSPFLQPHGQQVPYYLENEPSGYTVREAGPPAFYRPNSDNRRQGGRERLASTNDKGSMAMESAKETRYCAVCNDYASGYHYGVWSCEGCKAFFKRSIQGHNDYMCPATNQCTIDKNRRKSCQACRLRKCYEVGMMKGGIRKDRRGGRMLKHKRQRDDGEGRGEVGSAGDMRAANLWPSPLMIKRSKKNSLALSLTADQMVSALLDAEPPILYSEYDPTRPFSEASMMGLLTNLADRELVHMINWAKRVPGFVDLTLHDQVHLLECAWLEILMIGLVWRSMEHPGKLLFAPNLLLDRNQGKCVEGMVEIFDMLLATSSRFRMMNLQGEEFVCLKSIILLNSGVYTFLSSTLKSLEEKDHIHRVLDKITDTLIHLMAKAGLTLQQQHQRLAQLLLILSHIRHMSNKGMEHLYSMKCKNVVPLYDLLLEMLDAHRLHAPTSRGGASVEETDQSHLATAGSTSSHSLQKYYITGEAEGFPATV

Regarding `NS(=O)(=O)c1ccccc1Cl`, the Potency entry in assay [1], in [2], in [3], in [4], in assay [5] and in [6] was “inactive” in each case. Besides, the Potency result in [7], in [8], in [9], in [10], in [12] and in assay [13] was “inactive” in each case. In addition, the Potency entry in assay [15] and in assay [16] was “inactive” each time. In addition, the result in assay [11] and in assay [14] was inactive.

Regarding `O=C1NC(=O)[C@@]2(CCOc3ccc(F)cc32)N1`, the Potency result in [2], in assay [3], in assay [17], in assay [4], in [5] and in assay [6] was “inactive” throughout. The Potency result in [7], in [8], in [9], in [10], in assay [12] and in [19] was “inactive” in each case. Moreover, the Potency result in [13], in assay [15] and in assay [16] was “inactive” throughout. Besides, the outcome in assay [11], in [18] and in assay [14] was inactive.

Consider `Cc1ccc(C#N)cc1`, for which the Potency result in [1], in assay [2], in assay [3], in assay [4], in [5] and in [7] was “inactive” in each case. Also, the Potency entry in [8], in [9], in [10], in assay [12], in assay [13] and in assay [15] was “inactive” throughout. In addition, the Potency entry in [16] was “inactive”. The outcome in assay [11], in [18] and in assay [14] was inactive.

`CO[C@]12C[C@@H](COC(=O)c3cncc(Br)c3)CN(C)[C@@H]1Cc1cn(C)c3cccc2c13`: the Potency result in assay [1], in assay [2], in [4], in assay [5], in assay [6] and in assay [12] was “inactive” throughout. Moreover, the Potency entry in [13], in [15] and in assay [16] was “inactive” throughout. For the same compound, in assay [10], the Potency is 26.8 µM (active). The outcome in [11] and in [14] was inactive.

As to `Cc1cnc(NS(=O)(=O)c2ccc(N)cc2)nc1`, the Potency result in assay [1], in [2], in assay [3], in assay [4], in assay [5] and in [6] was “inactive” in each case. For the same compound, the Potency entry in [7], in assay [9], in assay [10], in assay [12], in assay [20] and in [13] was “inactive” each time. Further, the Potency entry in assay [15] and in [16] was “inactive” each time. The outcome in [11], in [18] and in assay [14] was inactive.

Regarding `O=c1cc(-c2ccccc2)oc2ccccc12`, the Potency result in assay [1], in [3], in assay [4], in [5], in assay [8] and in assay [10] was “inactive” in each case. The Potency entry in assay [12], in assay [15] and in [16] was “inactive” throughout. In addition, the Potency entry in [17] is “inactive and 48.7 µM (active)”; in assay [6], 17.4 µM (active) and 7.71 µM (active); in assay [7], 17.4 µM (active) and 17.3 µM (active); in [20] it was 7.7 µM (active) and 3.83 µM (active); in assay [13], 24.3 µM (active) and 17.6 µM (active). Moreover, the result in assay [11], in assay [18] and in assay [14] was inactive.

For the compound `C=C[Si](OC(=C)C)(OC(=C)C)OC(=C)C`, the Potency entry in assay [1], in assay [2], in assay [3], in assay [4], in assay [5] and in [6] was “inactive” throughout. Further, the Potency entry in assay [8], in assay [9], in [10], in assay [12], in [13] and in assay [15] was “inactive” throughout. Further, in [16], the Potency entry was “inactive”. The result in assay [11], in assay [18] and in assay [14] was inactive.

Regarding `COc1c(N2C[C@@H]3CCCN[C@@H]3C2)c(F)cc2c(=O)c(C(=O)O)cn(C3CC3)c12`, the Potency result in assay [2], in assay [3], in assay [17], in assay [4], in [5] and in assay [6] was “inactive” in each case. In addition, the Potency entry in assay [7], in assay [8], in assay [9], in assay [10], in [12] and in assay [19] was “inactive” each time. Besides, the Potency result in [13], in assay [15] and in [16] was “inactive” in each case. The outcome in assay [11], in [18] and in [14] was inactive.

`C[C@H](NC(CCc1ccccc1)C(=O)O)C(=O)N1CCC[C@H]1C(=O)O` (some centres undefined): the Potency entry in assay [2], in [3], in assay [17], in [4], in assay [5] and in assay [6] was “inactive” each time. The Potency entry in assay [7], in assay [8], in [9], in [10], in assay [12] and in [19] was “inactive” in each case. Besides, the Potency result in assay [13], in [15] and in assay [16] was “inactive” each time. Moreover, the outcome in [11], in assay [18] and in assay [14] was inactive.

Turning to `CCOC(=O)Nc1ccc(NCc2ccc(F)cc2)nc1N`, the Potency result in [1], in [2], in assay [3], in assay [4], in assay [5] and in assay [7] was “inactive” each time. For the same compound, the Potency entry in assay [9], in assay [10], in assay [12], in assay [13], in assay [15] and in assay [16] was “inactive” in each case. Further, the outcome in assay [11], in assay [18] and in assay [14] was inactive.

With `COC(=O)c1cc(C(=O)OC)cc(S(=O)(=O)O)c1`, the Potency entry in assay [1], in assay [2], in assay [3], in [4], in assay [5] and in assay [6] was “inactive” each time. Moreover, the Potency result in [7], in [9], in [10], in assay [12], in [13] and in assay [15] was “inactive” in each case. Further, in assay [16], the Potency entry was “inactive”. Moreover, the outcome in assay [11] and in assay [14] was inactive.

Consider `O=C1CC2CC1C1CCCC21` (centres undefined), for which the Potency result in [1], in assay [3], in assay [5], in [6], in assay [7] and in assay [9] was “inactive” each time. Also, the Potency result in assay [10], in assay [12], in [20], in [13], in [15] and in assay [16] was “inactive” each time. Further, the outcome in [11], in assay [18] and in [14] was inactive.

Take `CCc1cccc2c(CCO)c[nH]c12`: the Potency entry in assay [1], in [2], in assay [3], in assay [4], in assay [5] and in [6] was “inactive” throughout. The Potency entry in [7], in assay [8], in [9], in assay [10], in assay [12] and in [13] was “inactive” in each case. The Potency entry in assay [15] and in assay [16] was “inactive” throughout. The result in [11] and in assay [14] was inactive.
